# This is part of a sample that, as a whole, favours compounds with a hit. Of some 79,000 tested, about 15% had one in any assay. A number with no mark means an inactive call. Active and inactive are the calls of the source. Rule as the data show it: active = growth inhibition above about 70%; inactive = the rest. Where a SMILES comes first, the peptide text is derived from it. The star is where a group is joined. Trt = c1ccc(C(c2ccccc2)(c2ccccc2)*)cc1; Cbz = O=C(OCc1ccccc1)*; Bz = O=C(c1ccccc1)*
# Assay: NCI Yeast Anticancer Drug Screen. Data for the rad50 strain (AID 155);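 also: 0% = growth of vehicle-only cultures of the same strain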
# Conditions: S. cerevisiae rad50 strain growth inhibition; at 50.0 µM; hits give high values
# Procedure, shortened: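 Relative growth inhibition (compound vs vehicle) was measured in yeast with a defined repair-gene alteration.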
row,Compound,growth inhibition
1,C#CCNC(=O)NC(CCCCNC(=O)OCc1ccccc1)C(=O)OCc1ccccc1 (stereo not given),-7.05%
2,Cc1ccc(N=C=Nc2ccc(C)cc2)cc1,2.65%
3,OCC(F)(F)C(F)(F)C(F)(F)C(F)(F)C(F)(F)C(F)(F)C(F)(F)C(F)F,23.9%
4,OC(CCCN1CCN2CCc3[nH]c4ccccc4c3C2C1)c1ccc(F)cc1 (stereo not given),23.9%
5,Cc1ccc(C(=O)/C(C#N)=C/Nc2c(C)n(C)n(-c3ccccc3)c2=O)cc1,17%
6,COC1OC2COC(c3ccccc3)OC2C(OC(C)=O)C1OS(=O)(=O)c1ccc(C)cc1 (stereo not given),-2.7%
7,Nc1ccc(N=Nc2c(S(=O)(=O)O)cc3cc(S(=O)(=O)O)cc(O)c3c2O)cc1,-30.8%
8,O=C(c1ccccc1)C1CCCCN1C(=O)c1ccccc1 (stereo not given),-13.8%
9,O=C(Cn1c(=O)oc2ccc(C(=O)c3ccc(F)cc3)cc21)c1ccccc1,-21.4%
10,COc1cc(/C=C(\C#N)c2ccccn2)cc(Br)c1O,-7.35%
11,CCC(NC(C)c1ccccc1)C(O)c1ccc(OCc2ccccc2)c(OCc2ccccc2)c1 (stereo not given),88.6% (active)
12,CC(=O)Nc1ccc2nc(/C=C/c3ccc(N(C)C)cc3)c(=O)oc2c1,38.5%
13,CC(C)CCN(CC(C)C)C(=O)c1ccc([N+](=O)[O-])cc1 (tested in a mixture with another compound),16.1%
14,CNC(CCCC1CCCCC1)C(=O)O (stereo not given),-2.85%
15,C(=C\c1csnn1)/c1ccc(/C=C/c2csnn2)cc1,-18%
16,CC(SC(=S)N1CCOCC1)C(=O)O (stereo not given),2.65%
17,CC(C)(C)C(=O)C(C(c1ccccc1)N1CCOCC1)N1CCOCC1 (stereo not given),21.7%
18,CC(=O)CC(=O)NC(C)(C)CC(C)(C)C,-16.4%
19,COC1OC(CCl)C(Cl)C(Cl)C1O (stereo not given),17.7%
20,O=c1cc(N2CCOCC2)n2c(ccc3ccccc32)n1,-17.9%

row,Compound,growth inhibition
1,CC(=O)OCC1OC(n2c3c(c(-c4ccc(Cl)cc4)c(C#N)c2=S)C(=O)CC(C)(C)C3)C(OC(C)=O)C(OC(C)=O)C1OC(C)=O (stereo not given),16.1%
2,CCCC(C)NC(=O)c1ccc(Cl)c(Cl)c1 (stereo not given),0.25%
3,O=c1[nH]c(=O)n(C2CC(O)C(CO)O2)c2ncncc12 (stereo not given),-0.85%
4,CC1C(O)CC2(C(C)C)CC12 (stereo not given),4.85%
5,CCOC(=O)c1ccc(OCC)cc1O,2.25%
6,Nc1c(Cl)cc2c(c1Br)Cc1cc(F)ccc1-2,-0.15%
7,CNC(=S)N(C)/N=C/c1ccccc1,10.3%
8,O=C(NC/C=C/Br)Oc1cccc2ccccc12,-0.05%
9,COC(=O)C(CSC(=O)c1ccccc1)NC(=O)CNC(=O)CNC(=O)C(CCCCNC(=O)OCc1ccccc1)NC(=O)CNC(=O)C(CSC(c1ccccc1)(c1ccccc1)c1ccccc1)NC(=O)OCc1ccccc1 (stereo not given) (Cbz-C(Trt)GK(Cbz)GGC(Bz)-OMe; configuration not given here),-4.85%
10,CC1(C)C(=O)/C=C\C(=O)C(C)(C)C2=CC=C(O2)C(C)(C)C(=O)C(Br)C(Br)C(=O)C(C)(C)C2=CC=C1O2 (stereo not given),-20.4%
11,CCc1c2c(nc3ccc(O)cc13)-c1cc3c(c(=O)n1C2)COC(=O)[C@]3(O)CC,33.2%
12,C[N+](C)(C)C1C2(CCCCC2)NC(=O)C12CCCCC2 (stereo not given),5.6%
13,O=C(NNC(=O)C(F)(F)F)C(F)(F)F,0.55%
14,CC(Cc1ccccc1)c1ccccc1 (stereo not given),15.9%
15,OC1C(OCc2ccccc2)OC(COCc2ccccc2)C(OC2OC(COCc3ccccc3)C(OCc3ccccc3)C(OCc3ccccc3)C2OCc2ccccc2)C1OCc1ccccc1 (stereo not given),-2.1%
16,CCCCOC(=O)c1cccc2c1-c1ccccc1C2=O,9.75%
17,C=CCn1c(SC)nc2c(c1=O)CCCC2,-34.5%
18,CCCCCCCCCCCCCCCCCC(=O)Nc1nc(N)nc(N)n1,11.1%
19,O=C(O)c1ccc(CC2CCCC2)cc1,30.8%
20,CCC(=O)c1cccc(-c2ccccc2)c1CC,17.9%

# Source: PubChem BioAssay (NCI)
